The campaign covered roughly 5,500 compounds. About 2,000 (36%) were called active. Another 18% or so got no clear call; they are omitted. Cut-off read from the data, not from the text of the source: active = normalized growth mostly below about 0.91 (no sharp cut-off); inconclusive = no clear call, values can overlap the other calls; inactive = mostly above about 0.92. Some of the results follow.
Test: chemical genetic growth profiling, strain panel (AID 1159580);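 note: tested at 20 µM; growth read once vehicle control cultures reached saturation at 30 °C; 1 = growth at the plate median or of vehicle wells; lower values mean less growth of the strain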
Details: growth OD
[1] = S. cerevisiae deletion strains, locus YBR021W, strain FUR4, hits give low values
[2] = S. cerevisiae deletion strains, locus YBR229C, strain ROT2, hits give low values
[3] = S. cerevisiae deletion strains, locus YCL029C, strain bik1, hits give low values
[4] = S. cerevisiae deletion strains, locus YDL035C, strain GPR1, hits give low values
[5] = S. cerevisiae deletion strains, locus YDL074C, strain BRE1, hits give low values
[6] = S. cerevisiae deletion strains, locus YDL101C, strain DUN1, hits give low values
[7] = S. cerevisiae deletion strains, locus YDL185W, strain tfp1, hits give low values
[8] = S. cerevisiae deletion strains, locus YDL192W, strain arf1, hits give low values
[9] = S. cerevisiae deletion strains, locus YDR101C, strain arx1, hits give low values
[10] = S. cerevisiae deletion strains, locus YDR162C, strain NBP2, hits give low values
[11] = S. cerevisiae deletion strains, locus YDR318W, strain mcm21, hits give low values
[12] = S. cerevisiae deletion strains, locus YDR388W, hits give low values
[13] = S. cerevisiae deletion strains, locus YDR502C, strain sam2, hits give low values
[14] = S. cerevisiae deletion strains, locus YER110C, hits give low values
[15] = S. cerevisiae deletion strains, locus YER155C, strain BEM2, hits give low values
[16] = S. cerevisiae deletion strains, locus YER167W, strain BCK2, hits give low values
[17] = S. cerevisiae deletion strains, locus YGL078C, strain dbp3, hits give low values
[18] = S. cerevisiae deletion strains, locus YGL086W, strain mad1, hits give low values
[19] = S. cerevisiae deletion strains, locus YGL248W, strain PDE1, hits give low values
[20] = S. cerevisiae deletion strains, locus YGR078C, strain PAC10, hits give low values
[21] = S. cerevisiae deletion strains, locus YGR135W, strain pre9, hits give low values
[22] = S. cerevisiae deletion strains, locus YGR252W, strain gcn5, hits give low values
[23] = S. cerevisiae deletion strains, locus YHR079C, strain IRE1 (second series), hits give low values
[24] = S. cerevisiae deletion strains, locus YHR094C, strain hxt1, hits give low values
[25] = S. cerevisiae deletion strains, locus YHR129C, strain ARP1, hits give low values
[26] = S. cerevisiae deletion strains, locus YHR200W, strain rpn10, hits give low values
[27] = S. cerevisiae deletion strains, locus YIL066C, strain RNR3, hits give low values
[28] = S. cerevisiae deletion strains, locus YIL073C, strain SPO22, hits give low values
[29] = S. cerevisiae deletion strains, locus YIL125W, strain kgd1, hits give low values
[30] = S. cerevisiae deletion strains, locus YIR030C, strain dcg1, hits give low values
[31] = S. cerevisiae deletion strains, locus YJL095W, strain BCK1, hits give low values
[32] = S. cerevisiae deletion strains, locus YJL134W, strain LCB3, hits give low values
[33] = S. cerevisiae deletion strains, locus YJL168C, strain set2, hits give low values
[34] = S. cerevisiae deletion strains, locus YJL187C, strain SWE1 (second series), hits give low values
[35] = S. cerevisiae deletion strains, locus YKL009W, strain mrt4, hits give low values
[36] = S. cerevisiae deletion strains, locus YKL068W, hits give low values
[37] = S. cerevisiae deletion strains, locus YKL085W, strain MDH1 (second series), hits give low values
[38] = S. cerevisiae deletion strains, locus YKL085W, strain MDH1, hits give low values
[39] = S. cerevisiae deletion strains, locus YKL190W, strain CNB1, hits give low values
[40] = S. cerevisiae deletion strains, locus YKR001C, strain vps1, hits give low values
[41] = S. cerevisiae deletion strains, locus YLR039C, strain RIC1, hits give low values
[42] = S. cerevisiae deletion strains, locus YLR058C, strain SHM2, hits give low values
[43] = S. cerevisiae deletion strains, locus YLR102C, strain apc9, hits give low values
[44] = S. cerevisiae deletion strains, locus YLR268W, strain sec22, hits give low values
[45] = S. cerevisiae deletion strains, locus YLR330W, strain CHS5, hits give low values
[46] = S. cerevisiae deletion strains, locus YLR342W, strain FKS1 (second series), hits give low values
[47] = S. cerevisiae deletion strains, locus YLR371W, strain rom2, hits give low values
[48] = S. cerevisiae deletion strains, locus YLR418C, strain cdc73, hits give low values
[49] = S. cerevisiae deletion strains, locus YML016C, strain PPZ1, hits give low values
[50] = S. cerevisiae deletion strains, locus YML032C, strain rad52, hits give low values
[51] = S. cerevisiae deletion strains, locus YML124C, strain tub3, hits give low values
[52] = S. cerevisiae deletion strains, locus YMR078C, strain ctf18, hits give low values
[53] = S. cerevisiae deletion strains, locus YMR223W, strain ubp8, hits give low values
[54] = S. cerevisiae deletion strains, locus YMR307W, strain GAS1, hits give low values
[55] = S. cerevisiae deletion strains, locus YNL067W, strain RPL9B, hits give low values
[56] = S. cerevisiae deletion strains, locus YNL153C, strain GIM3, hits give low values
[57] = S. cerevisiae deletion strains, locus YNL233W, strain BNI4, hits give low values
[58] = S. cerevisiae deletion strains, locus YNL250W, strain rad50, hits give low values
[59] = S. cerevisiae deletion strains, locus YNL271C, strain bni1, hits give low values
[60] = S. cerevisiae deletion strains, locus YNL298W, strain CLA4, hits give low values
[61] = S. cerevisiae deletion strains, locus YNL307C, strain MCK1, hits give low values
[62] = S. cerevisiae deletion strains, locus YNR052C, strain pop2, hits give low values
[63] = S. cerevisiae deletion strains, locus YOL012C, strain htz1
[64] = S. cerevisiae deletion strains, locus YOL147C, strain pex11, hits give low values
[65] = S. cerevisiae deletion strains, locus YOR061W, strain CKA2, hits give low values
[66] = S. cerevisiae deletion strains, locus YOR069W, strain VPS5, hits give low values
[67] = S. cerevisiae deletion strains, locus YOR136W, strain idh2, hits give low values
[68] = S. cerevisiae deletion strains, locus YOR144C, strain elg1, hits give low values
[69] = S. cerevisiae deletion strains, locus YOR184W, strain ser1, hits give low values
[70] = S. cerevisiae deletion strains, locus YOR316C, strain cot1, hits give low values
[71] = S. cerevisiae deletion strains, locus YPR119W, strain clb2, hits give low values
[72] = S. cerevisiae deletion strains, locus YPR141C, strain kar3, hits give low values
[73] = S. cerevisiae deletion strains, locus YPR163C, strain tif3, hits give low values
[74] = S. cerevisiae deletion strains, locus YPR167C, strain met16, hits give low values
[75] = S. cerevisiae deletion strains, strain wtn01, hits give low values
[76] = S. cerevisiae deletion strains, locus YGR229C, strain SMI1, hits give low values
[77] = S. cerevisiae deletion strains, locus YNL322C, strain KRE1, hits give low values

Measured: normalized growth

COc1cc2c(cc1O)C(Cc1ccc(O)cc1)N(C)CC2 (stereo unspecified)
inactive: S. cerevisiae deletion strains, locus YAL013W, strain DEP1, hits give low values 1.01 | [1] 1.02 | [2] 1.02 | [3] 1 | [4] 1.05 | [5] 1.06 | [6] 1.02 | [7] 1.01 | [8] 1.02 | [9] 1.01 | [10] 1.05 | [11] 1.01 | [12] 1.01 | [13] 0.979 | [14] 0.977 | [15] 1.01 | [16] 1.02 | [17] 0.984 | [18] 1.01 | [19] 1.03 | [20] 1.02 | [21] 0.981 | [22] 0.923 | [23] 0.991 | [24] 0.982 | [25] 1.02 | [26] 0.986 | [27] 1.03 | [28] 0.998 | [29] 1.01 | [30] 1 | [31] 1.03 | [32] 1.02 | [33] 0.998 | [34] 1.02 | [35] 1.02 | [36] 0.998 | [37] 1.01 | [38] 1.01 | [39] 1.02 | [40] 1.01 | [41] 1.05 | [42] 1.04 | [43] 0.977 | [44] 1.03 | [45] 1.02 | [46] 1.07 | [47] 1.01 | [48] 1.01 | [49] 1.02 | [50] 1.01 | [51] 0.999 | [52] 0.994 | [53] 0.993 | [54] 1.12 | [55] 1.01 | [56] 1.01 | [57] 1.01 | [58] 1 | [59] 1.01 | [60] 1.01 | [61] 0.994 | [62] 0.982 | [63] 0.669 | [64] 1 | [65] 1.03 | [66] 1.01 | [67] 0.972 | [68] 0.996 | [69] 1.05 | [70] 0.989 | [71] 0.991 | [72] 1.01 | [73] 0.998 | [74] 0.973 | [75] 1.01

O=c1ccn([C@@H]2O[C@H](COP(=O)(O)OP(=O)(O)O)[C@@H](O)[C@H]2O)c(=O)[nH]1
inactive: S. cerevisiae deletion strains, locus YAL040C, strain CLN3, hits give low values 0.981 | S. cerevisiae deletion strains, locus YCL061C, strain MRC1 (second series), hits give low values 0.991 | S. cerevisiae deletion strains, locus YDR363W, strain ESC2, hits give low values 0.981 | S. cerevisiae deletion strains, locus YER002W, strain NOP16, hits give low values 0.995 | [76] 0.972 | S. cerevisiae deletion strains, locus YJR075W, strain HOC1, hits give low values 0.976 | [54] 0.985 | [56] 0.983 | S. cerevisiae deletion strains, locus YNL175C, strain NOP13, hits give low values 0.988 | S. cerevisiae deletion strains, locus YNL197C, strain WHI3, hits give low values 0.967 | S. cerevisiae deletion strains, locus YNL224C, strain SQS1, hits give low values 0.992 | [77] 0.971 | S. cerevisiae deletion strains, locus YOR083W, strain WHI5 (second series), hits give low values 0.992 | S. cerevisiae deletion strains, locus YPL241C, strain CIN2, hits give low values 1

NC(N)=NCCC[C@@H](NC(=O)[C@@H](N)Cc1ccc(O)cc1)C(=O)O
inactive: [1] 1.01 | [2] 1.01 | [3] 1.01 | [4] 1.02 | [5] 1.01 | [6] 1 | S. cerevisiae deletion strains, locus YDL134C, strain PPH21, hits give low values 1.01 | [7] 1.01 | [8] 1.01 | [9] 0.996 | S. cerevisiae deletion strains, locus YDR150W, strain NUM1, hits give low values 1.01 | [10] 1 | [11] 1.01 | [12] 1.01 | [13] 1.02 | S. cerevisiae deletion strains, locus YEL061C, strain CIN8, hits give low values 1.01 | [14] 1.02 | [15] 1.01 | [16] 1.01 | [17] 1.01 | [18] 1 | [19] 1.01 | [20] 0.996 | [21] 1.01 | [76] 0.997 | [22] 0.99 | S. cerevisiae deletion strains, locus YHR030C, strain SLT2, hits give low values 1.01 | [23] 1.01 | [24] 1.01 | [25] 1 | [26] 1.01 | [27] 1.01 | [28] 1.03 | [29] 1.01 | [30] 1.01 | [31] 0.996 | [32] 1.01 | [33] 1.01 | [34] 1.01 | S. cerevisiae deletion strains, locus YJR043C, strain POL32, hits give low values 1.01 | [35] 0.997 | [36] 1.01 | [37] 1.01 | [38] 1.01 | [39] 1.01 | [40] 0.993 | [41] 1.03 | [42] 1.01 | [43] 1.01 | S. cerevisiae deletion strains, locus YLR262C, strain YPT6, hits give low values 0.992 | [44] 1.01 | [45] 1.01 | [46] 1.02 | [47] 1.01 | [48] 1.02 | [49] 1 | [50] 1.02 | [51] 1.01 | [52] 1.01 | [53] 1.01 | [54] 0.979 | [55] 1.01 | [56] 0.993 | [57] 1.01 | [58] 0.998 | [59] 1.01 | [60] 1.01 | [61] 1.01 | [77] 1.01 | [62] 1.02 | S. cerevisiae deletion strains, locus YOL006C, strain TOP1, hits give low values 1.03 | [63] 1.88 | [64] 1.01 | [65] 1.01 | [66] 1.01 | [67] 1 | [68] 1.01 | [69] 1.01 | [70] 1.01 | S. cerevisiae deletion strains, locus YPL055C, strain LGE1, hits give low values 1 | [71] 1.01 | [72] 1.01 | [73] 1.02 | [74] 1.01 | [75] 0.999 | S. cerevisiae strains, strain wild type, hits give low values 1

From PubChem BioAssay AID1159580 (chemical genetic matrix, 2015)
